21 sequences from PMC5700166 can be followed below.

The target of this assay is T1, GST-Ap-NF-kB RHD (Exaiptasia pallida (Aiptasia), UniProt A0A913YAJ5 2-422).
T1 sequence: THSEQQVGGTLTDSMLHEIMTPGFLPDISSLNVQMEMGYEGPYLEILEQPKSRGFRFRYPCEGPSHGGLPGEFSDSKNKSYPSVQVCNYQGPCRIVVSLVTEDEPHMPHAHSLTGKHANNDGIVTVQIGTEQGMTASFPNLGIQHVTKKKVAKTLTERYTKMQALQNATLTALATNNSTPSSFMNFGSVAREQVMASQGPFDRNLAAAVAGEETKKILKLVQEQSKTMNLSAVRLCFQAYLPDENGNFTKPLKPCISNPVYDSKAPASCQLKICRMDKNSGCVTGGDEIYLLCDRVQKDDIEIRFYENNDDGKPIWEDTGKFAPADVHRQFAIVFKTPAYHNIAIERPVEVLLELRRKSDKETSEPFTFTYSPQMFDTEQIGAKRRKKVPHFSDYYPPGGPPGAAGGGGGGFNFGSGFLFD
Put plainly: protein-binding microarray (PBM); PBM: ~300 nM protein, 6 mM HEPES pH 7.8, 80 mM KCl, 0.5 mM EDTA, 0.5 mM EGTA, 6% glycerol, 35 ng/ul poly-dIdC, 1% milk, 1 h, room temperature; Ap Aiptasia and Nv Nematostella (sea anemones) / Co Capsaspora / Aq Amphimedon (sponge) / Dm Drosophila / Hu human; RHD is the Rel homology domain; high values mean tight binding. To be noted: dsDNA, one strand shown.
Take “CCGATTAACATCAGGGGCCGTAATGATGTTAATCGGGTCTTGATTCGCTTGACGCTGCTG”: the binding signal stood at 1.66 z-score.

In turn, “CCGATTAACATCAGGAACCTCCCTGATGTTAATCGGGTCTTGATTCGCTTGACGCTGCTG” showed a binding signal of 1.92 z-score.

“CCGATTAACATCATGGGGCATGCTGATGTTAATCGGGTCTTGATTCGCTTGACGCTGCTG” yielded a binding signal of 1.18 z-score.

Regarding “CCGATTAACATCAGGCAGTTCCCTGATGTTAATCGGGTCTTGATTCGCTTGACGCTGCTG”, the binding signal is 1.39 z-score.

In turn, “CCGATTAACATCAGGACACTCCCTGATGTTAATCGGGTCTTGATTCGCTTGACGCTGCTG” came in with a binding signal of 1.81 z-score.

Regarding “CCGATTAACATCAGGACTTGCCCTGATGTTAATCGGGTCTTGATTCGCTTGACGCTGCTG”, the binding signal was found to be 1.21 z-score.

The sequence “CCGATTAACATCAGGGGTCAGTATGATGTTAATCGGGTCTTGATTCGCTTGACGCTGCTG” registered a binding signal of 1.23 z-score.

On to “CCGATTAACATCAGGAACGTCCCTGATGTTAATCGGGTCTTGATTCGCTTGACGCTGCTG”, for which the binding signal worked out at 3.25 z-score.

For “CCGATTAACATCATTGTCCCTTCTGATGTTAATCGGGTCTTGATTCGCTTGACGCTGCTG”, the binding signal was 2.23 z-score.

“CCGATTAACATCAGGCACTTCCCTGATGTTAATCGGGTCTTGATTCGCTTGACGCTGCTG”: the binding signal amounted to 1.15 z-score.

On to “CCGATTAACATCAACGGGTCCCTTGATGTTAATCGGGTCTTGATTCGCTTGACGCTGCTG”, for which the binding signal is 2.6 z-score.

As to “CCGATTAACATCAGTCCCGCACTTGATGTTAATCGGGTCTTGATTCGCTTGACGCTGCTG”, the binding signal was 1.61 z-score.

Consider “CCGATTAACATCAGGAATTGCCCTGATGTTAATCGGGTCTTGATTCGCTTGACGCTGCTG”, for which the binding signal turned out to be 1.16 z-score.

Turning to “CCGATTAACATCAGTCCCTAAGCTGATGTTAATCGGGTCTTGATTCGCTTGACGCTGCTG”, the binding signal turned out to be 1.75 z-score.

“CCGATTAACATCAGGAGCTTCCCTGATGTTAATCGGGTCTTGATTCGCTTGACGCTGCTG” yielded a binding signal of 1.1 z-score.

In turn, “CCGATTAACATCAGTTGTCCCGCTGATGTTAATCGGGTCTTGATTCGCTTGACGCTGCTG” showed a binding signal of 1.69 z-score.

Regarding “CCGATTAACATCATAGTCCCATGTGATGTTAATCGGGTCTTGATTCGCTTGACGCTGCTG”, the binding signal was 2.47 z-score.

“CCGATTAACATCAGGGCATGCCCTGATGTTAATCGGGTCTTGATTCGCTTGACGCTGCTG” displayed a binding signal of 1.37 z-score.

Sequence “CCGATTAACATCAGGCATGCCCCTGATGTTAATCGGGTCTTGATTCGCTTGACGCTGCTG” gave a binding signal of 2.6 z-score.

Sequence “CCGATTAACATCAGGACCGTCCCTGATGTTAATCGGGTCTTGATTCGCTTGACGCTGCTG” gave a binding signal of 4.25 z-score.

Turning to “CCGATTAACATCAAGCCTGTCCCTGATGTTAATCGGGTCTTGATTCGCTTGACGCTGCTG”, the binding signal was determined as 2.01 z-score.
